Screening data (PubChem)
This is a sample that favours compounds with a hit; in the whole collection about 3.8% have one here.
HepG2 viability: HepG2 cytotoxicity, counter-screen for TGF-b inhibitors | HepG2 CAGA-GFP viability, ATP luminescence, 18 h | Potency, µM (top dose mostly 46.1 µM), for inactives: at the highest dose activity change, negative = cytotoxicity, actives largely listed as cytotoxic | actives 0.76% (n = 410,000) | AID 588856
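HepG2 CAGA-GFP cells (1000/well, DMEM with 1% FBS) received compound, then TGF-beta at 500 pg/mL final, and were incubated 18 hours at 37 degrees C. Viability was read by CellTiter-Glo luminescence. Media-only wells were set as complete cell-killing and DMSO as no toxicity.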
S2 tox: cell viability loss in ATXN counter-screen. Potency, µM (series often up to 56.7 µM), actives largely listed as cytotoxic. actives 0.49% (n = 400,000). S2 cells (HEK-293 line with an ATXN2-luciferase reporter) viability, CellTiter-Fluor protease fluorescence, 24 h. AID 651635; note: nearly all actives have a fitted effect of over 40% in size
A549 tox: counter-screen for Nrf2 inhibitors: cytotoxicity in A549 cells. A549 ARE-Fluc cells, CellTiter-Fluor viability, 18-24 h. Potency, µM (series often up to 46 µM), for the others: at the top dose activity change, negative = cytotoxicity, usual class: inhibitors. actives 0.16% (n = 390,000). AID 504648; note: % is set by controls: 0 for no effect and ±100 for the full control effect
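A549 ARE_Fluc cells in 5% FBS OPTI-MEM were exposed to compounds in concentration-response for 18-24 h at 37 deg C. Viability was read by CellTiter-Fluor fluorescence (Ex 405/Em 525) after 30 min, before the luciferase read.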
Nrf2 block: Nrf2 pathway inhibition. A549 ARE-Fluc reporter, luciferase luminescence, 18-24 h. Potency, µM (series often up to 46 µM), for the others: at the highest dose activity change, negative = inhibition, usual class: inhibitors. actives 2.1% (n = 360,000). AID 504444; note: % is set by controls: 0 for no effect and ±100 for the full control effect; nearly all actives have a fitted effect of over 60% in size
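Reporter: ARE-Fluc in A549. Exposure: 18-24 h, 37 °C, 5% CO2, 5% FBS OPTI-MEM. Readouts: fluorescent cytotoxicity (CellTiter-Fluor), then luminescent Nrf2 signal after BugLite.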
TGFb inhibitor: blocks TGF-b signaling | HepG2 CAGA-GFP TGF-b/SMAD3 reporter, GFP fluorescence, 18 h; TGF-beta stimulated, 500 pg/mL final | Potency, µM (top dose mostly 46.1 µM), inactives show at the top dose activity, negative = inhibition, hits mostly inhibitors | actives 1.2% (n = 410,000) | AID 588855; note: % is set by controls: 0 for no effect and ±100 for the full control effect; nearly all actives have a fitted effect of over 65% in size
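Using HEPG2 CAGA-GFP reporter cells at 1000 cells/well, we pinned test compounds, stimulated with recombinant TGF-beta (500 pg/mL final) and measured total well GFP after 18 h.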
ATXN2 expr inh: ATXN2 expression inhibition; actives 0.72% (n = 360,000); Potency, µM (doses to about 57 µM), for the others: top-dose activity change, negative = inhibition, actives largely listed as inhibitors; HEK-293 ATXN2-luciferase reporter, luminescence, 24 h; note: % is set by controls: 0 for no effect and ±100 for the full control effect; nearly all actives have a fitted effect of over 55% in size
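qHTS (up to 57 uM final) was run with 24 h compound exposure of reporter cells at 37 °C. Each well was multiplexed: SteadyGlo luminescence measured ATXN2-luciferase expression after a fluorogenic Gly-Phe-AFC viability readout (25 uM final).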
* hit, by the source's call; i = inactive; ? = inconclusive; nt = no result shown; [ ] = dose if it differs, or a comment. Calls come from the whole dose curve; as a rule, active = well fitted curve in the direction sought with a large enough effect; inconclusive = small, poorly fitted or top-dose-only effect, or another doubt; inactive = no such curve, though single readings can be large; an effect the other way counts as inactive or inconclusive. Potency is the fitted concentration of half-maximal effect.

SMILES | HepG2 viability | S2 tox | A549 tox | Nrf2 block | TGFb inhibitor | ATXN2 expr inh
COc1ccc(O)c(C2Nc3ccccc3C(=O)N2Cc2ccccc2)c1 (centres undefined) | nt | nt | -14% | 11% | nt | nt
O=C(Nc1cccc(Br)c1)c1ccc(Cl)c(S(=O)(=O)N2CCOCC2)c1 | -31% | i | ? | 10µM* | ? | ?
O=C(CSc1ccccn1)Nc1ccc(NC(=O)CSc2ccccn2)cc1 | 10% | i | 7% | ? | 1% | 14%
Cc1cc(OCCn2c(C3CC(=O)N(Cc4ccc(F)cc4)C3)nc3ccccc32)ccc1Cl (centres undefined) | -102% | nt | 0% | 0% | 13µM* | ?
CC(=O)c1c(C)[nH]c(C(=O)CSc2nnc(C3CCCCC3)n2N)c1C | -11% | i | -9% | 21µM* | -4% | -20%
Cc1ccc([C@H]2C(C(=O)O)=CC[C@@H](c3ccc4c(c3)OCO4)N2S(=O)(=O)c2ccc(C)cc2)cc1 | 1% | i | -9% | -14% | 8% | 3%
CC(CC12CC3CC(CC(C3)C1)C2)NCc1ccccc1O (centres undefined) | 16µM* | ? | 20% | 24% | 18µM* | -53%
CC(C)C[C@H](CO)Nc1nc(Nc2cccc(Cl)c2)c2ncn(C(C)C)c2n1 | -58% | 22µM* | -27% | ? | ? | ?
COc1ccccc1/C=C/C(=O)OCC(=O)N1CCc2ccccc21 | -15% | i | 2% | 8% | -1% | 11%
CCCC(=O)Nc1nc2c(s1)CC(C(C)(C)C)CC2 (centres undefined) | -29% | i | 1% | ? | 18% | 57%
CCOC(=O)C(=Cc1ccc(OCc2ccc([N+](=O)[O-])cc2)c(OC)c1)C(=O)OCC | -72% | 22µM* | ? | ? | ? | ?
CC(C)C1=CC(=Nc2ccc(S(N)(=O)=O)cc2)C=C(C(C)C)C1=O | 11µM* | i | 10% | 4% | ? | -17%
CC1CN(CC(=O)Nc2cccc(C(=O)Nc3cccc(C(F)(F)F)c3)c2)CC(C)O1 (centres undefined) | -30% | i | -22% | 16µM* | -13% | -15%
Cc1ccc(Nc2nc(C)c(NC(=O)c3ccc(C)cc3)c(Nc3ccc(C)cc3)n2)cc1 | -18% | i | ? | ? | 14µM* | ?
CCN1C(C(=O)c2ccccc2)=C(OC(=O)COc2ccccc2)c2ccccc2S1(=O)=O | -16% | nt | 15µM* | ? | -10% | nt
O=C(O)C1=CC[C@@H](c2ccc(Cl)cc2)N(S(=O)(=O)c2ccc(Cl)cc2)[C@H]1c1ccc(Br)cc1 | -89% | i | -19% | ? | 13µM* | 13%
CCc1ccccc1NC(=O)Nc1ccc2c(c1)N(CC)C(=O)c1ccccc1S2 | -34% | nt | 8% | 1% | 11µM* | nt
CCCC(C(=O)Nc1nccs1)c1ccccc1 (centres undefined) | -5% | i | 0% | nt | 0% | 2%
Cc1cccc(COC[C@H](Cc2ccccc2)N2CCN(C(=O)c3ccc(Cl)c(Cl)c3)CCC2=O)c1 | nt | ? | nt | nt | nt | 0%
CCc1ccc(C(=O)C[n+]2cccc3cc(OC)ccc32)cc1 | -34% | ? | 0% | ? | ? | ?
C/C(N=Nc1nc2ccccc2s1)=N\Nc1ccccc1O | -97% | ? | ? | ? | 11µM* | ?
CCC(C)Sc1cc(-c2nc3ccc(C)cn3c2NCc2ccccc2)ccc1OC (centres undefined) | -40% | 10µM* | 16µM* | 21µM* | 13µM* | 18µM*
COc1ccc(N2C(=NC(=O)C(C)Oc3ccccc3)SC3CS(=O)(=O)CC32)cc1 (centres undefined) | -76% | i | 11% | -14% | 5% | 8%
CCOc1ccc(-c2nc(SCC(=O)Nc3ccc4c(c3)OCCO4)c(-c3ccc(F)cc3)[nH]2)cc1 | 13µM* | i | -9% | -2% | ? | 4%
CCOC(=O)c1ccc2ncc3c(-c4ccccc4)nn(-c4ccc(F)c(Cl)c4)c3c2c1 | -31% | i | -2% | 9% | 8% | -9%
SMILES | HepG2 viability | S2 tox | A549 tox | Nrf2 block | TGFb inhibitor | ATXN2 expr inh
COc1cc(NC(=O)c2ccco2)c(OC)cc1NC(=O)c1cc(OC)c(OC)c(OC)c1 | 6% | ? | 8% | -9% | 17% | -9%
CCc1noc(C)c1C(=O)N(C)CC(=O)Nc1ccc(F)c(F)c1F | 9% | i | 1% | -2% | 1% | -3%
CCNC(=S)NNC(=O)c1cc(-c2ccc(OCC)cc2)nc2ccccc12 | 7.9µM* | i | -4% | nt | 20% | -25%
CCOc1cc(C(=O)CSc2nnc(CNc3ccc(Cl)cc3)o2)ccc1NC(=O)CC | 10µM* | 20µM* | -27% | ? | ? | 32µM*
O=C(CCl)Nc1cn(-c2ccccc2)nc1-c1ccccc1 | 22µM* | 8.9µM* | ? | ? | ? | nt
CC(C)(C)C(=O)CN1C(=O)NC2(CCCc3ccccc32)C1=O (centres undefined) | -2% | ? | -1% | 8% | 0% | 0%
CCCN1/C(=C2/SC(=S)N(CC)C2=O)C=Cc2ccccc21 | -27% | ? | 18µM* | ? | -17% | -7%
CN1CCC(N(C)C(=O)c2ccc(Cl)c(S(=O)(=O)Nc3cc(Cl)ccc3Cl)c2)CC1 | 12% | i | -1% | -7% | 8% | 2%
CC(=O)c1cc(-c2ccccc2)n(CCC(=O)Nc2nc3c(C)cccc3s2)c1C | -5% | nt | 0% | nt | -5% | nt
O=C(NCCCN1CCOCC1)c1ccc2c(c1)N(Cc1cccc(Cl)c1)C(=O)c1ccccc1S2 | 11µM* | nt | -2% | nt | ? | nt
CN(C(=O)c1cccc(NC(=O)Cc2ccc([N+](=O)[O-])cc2)c1)C1CCCC1 | -15% | ? | -13% | 23µM* | ? | ?
Cc1ccccc1OCCCCn1c(CCNC(=O)C(C)(C)C)nc2ccccc21 | -86% | ? | -25% | 23µM* | 16µM* | ?
Cc1cc2nc(SCCOC(=O)Nc3cccc(Cl)c3)nc(C)c2cc1C | 18% | i | -10% | ? | -17% | nt
COc1ccc(CN(C)CCCn2cnc3c(OC)ncnc32)cc1OC | -11% | i | nt | nt | -1% | 8%
Cc1ccc(S(=O)(=O)Nc2nc3ccccc3nc2Nc2cccc(S(=O)(=O)N3CCCC3)c2)cc1 | -42% | ? | -13% | 9.2µM* | 43% | ?
Cc1ccc(CNC(=O)CN(c2ccc(C(C)C)cc2)S(=O)(=O)c2c(C)n[nH]c2C)cc1 | -46% | nt | ? | 23µM* | 11µM* | ?
Cc1ccc(S(=O)(=O)N2C[C@H]3C(=O)C[C@@H](c4cccs4)N(S(=O)(=O)c4ccc(C)cc4)[C@H]3C[C@H]2c2ccccc2)cc1 | -1% | i | nt | nt | 2% | 10%
O=C1N=C(N2CCOCC2)S/C1=C/c1cc2c(cc1[N+](=O)[O-])OCO2 | -34% | i | ? | ? | -15% | 47%
CCCCNC(=O)c1ccc2c(OCC)n(CCCC)nc2c1 | 0% | i | 2% | -1% | 2% | 1%
C[C@H](CO)N1C[C@H](C)[C@@H](CN(C)Cc2ccc(Oc3ccccc3)cc2)Oc2cc(Br)ccc2S1(=O)=O | -40% | ? | nt | nt | 13µM* | -2%
